# Reference: PubChem BioAssay (EPA / NIEHS)
# Activity calls are given as the source filed them. The calls were made as follows: active = hit-call score of the fitted dose curve at least 0.9, where 1 is the maximum; inactive = score below 0.9.
# Read-out: Matrix Metallopeptidase 9 (MMP9), MMP9 (gene 4318)
# Experiment: BSK_KF3CT_MMP9: BioMAP Diversity Plus: KF3CT Assay for Matrix Metallopeptidase 9 (MMP9) Biomarker Activity (AID 2283074)
# Conditions: primary human keratinocytes with fibroblasts; actives raise or lower the signal
# Experimental: BSK_KF3CT is a cell-based, multiplexed-readout assay that uses keratinocytes and foreskin fibroblasts, a human skin primary cell co-culture, with measurements taken at 24 hours after chemical dosing in a 96-well plate.BSK_KF3CT_MMP9 is an assay component measured in the BSK_KF3CT assay. It measures MMP-9 antibody related to regulation of gene expression using ELISA technology.Data from the assay component BSK_KF3CT_MMP9 was analyzed into 1 assay endpoint. This assay endpoint, BSK_KF3CT_MMP9, was analyzed with bidirectional fitting relative to DMSO as the negative control and baseline of activity. Using a type of binding reporter, gain or loss-of-signal activity can be used to understand changes in the signaling as they relate to the gene MMP9. Furthermore, this assay endpoint can be referred to as a primary readout, because this assay has produced multiple assay endpoints where this one serves a signaling function. To generalize the intended target to other relatable targets, this assay endpoint is annotated to the protease intended target family, where the subfamily is matrix metalloproteinase.
# The levels of cell surface (or secreted, indicated by the prefix "s") biomarker endpoints were measured by ELISA. Overt cytotoxicity to cells in confluent adherent cultures (all systems other than the BT system) was assessed by measuring total protein levels using sulforhodamine B (SRB) staining in parallel cultures at the time of biomarker measurements, indicated as SRB endpoints. For proliferation assays for adherent cell types, individual cell types are cultured at sub-confluence and relative cell numbers quantified by SRB staining at time points optimized for each system (48 h: 3C and CASM3C systems; 72 h: BT and HDF3CGF systems; 96 h: SAg system). SRB was performed by staining cells with 0.1% SRB after fixation with 10% TCA and reading wells at 560 nm.Viability and proliferation of PBMC (T cells) was quantified by Alamar Blue reduction for the SAg and BT systems. For PBMC viability (referred to as PBMC Cytotoxicity within the assay endpoint names), cells were plated (75,000/well in a 96-well plate) and then chemical samples added for 1 h before addition of activators, SEB and TSST-1 (20 ng/mL final concentration each). Cells were incubated for 90 h. Then, Alamar Blue (20 uL/well) (Invitrogen, Cat DAL1100) was added for 6 h, and the plates were read with a fluorescence microplate reader at 546/580 nm (excitation/emission). For PBMC proliferation, cells were plated and activated as above but incubated for only 16 h prior to addition of Alamar Blue. Plates were read after 6 h.
Compound,outcome,AC50
CC(C)CCCCCCCOC(=O)CCCCC(=O)OCCCCCCCC(C)C,inactive,
O=C(O)c1cc(N=Nc2ccc(S(=O)(=O)Nc3ccccn3)cc2)ccc1O,inactive,
CCc1cc(SCc2sc(-c3ccc(C(F)(F)F)cc3)nc2CN2CCN(c3ccc(OC)cc3)CC2)ccc1OCC(=O)O,,4.08 µM (active)
CN(C)c1ccc(N=NS(=O)(=O)O)cc1,inactive,
CC(C)=CCCC(C)CCO (stereo not given),inactive,
CCOC(=O)COc1ccc2c(c1)CC(NCC(O)c1cccc(Cl)c1)CC2 (stereo not given),inactive,
Oc1ccc2c(c1)-c1ccccc1C2,inactive,
Nc1cccc(N)c1,inactive,
CCOCCOCCOCCO,inactive,
CCCN(C1CCN(C(=O)C2CCNCC2)CC1)[C@@H]1CCc2ccc(OC)cc2C1,inactive,
Cn1c(=O)c2c(ncn2C)n(C)c1=O,inactive,
Cc1ccc(S(=O)(=O)O)cc1C,inactive,
CC(C)CC(C)(O)C#CC(C)(O)CC(C)C (stereo not given),inactive,
Cc1c(-c2cccnc2)c2ccccc2n1CCCCC(=O)O,inactive,
C1N2CN3CN1CN(C2)C3,inactive,
CN(C)c1ccc(Cc2ccc(N(C)C)cc2)cc1,inactive,
O=C(NS(=O)(=O)/C=C/c1ccccc1)c1ccc(F)cc1Cl,inactive,
Cn1cnc([N+](=O)[O-])c1Sc1ncnc2nc[nH]c12,inactive,
Cc1ccc(O)cc1,inactive,
CNCc1ccc(NC(=O)c2c[nH]c3c2C(=O)CCC3)cc1,inactive,

Compound,outcome,AC50
CCNc1ccccc1,inactive,
C=CC(=C)CCC=C(C)C,inactive,
CC(C)=CCC/C(C)=C\CO,inactive,
Fc1ccccc1[C@@H](F)COC1CCC(Nc2ncnc3[nH]ncc23)CC1 (stereo not given in full),inactive,
CC1=CC(=O)CC(C)(C)C1,inactive,
O=C1CCCCCN1,inactive,
CC(=O)OC[C@H]1O[C@@](COC(C)=O)(O[C@H]2O[C@H](COC(C)=O)[C@@H](OC(C)=O)[C@H](OC(C)=O)[C@H]2OC(C)=O)[C@@H](OC(C)=O)[C@@H]1OC(C)=O,inactive,
CCCCC(CC)COC(=O)c1ccc(C(=O)OCC(CC)CCCC)cc1 (stereo not given),inactive,
O=C1OC(=O)C2C3C=CC(C3)C12 (stereo not given),inactive,
COCCOCCOCCOC,inactive,
CCOC(=O)CC(CC(=O)OCC)(OC(C)=O)C(=O)OCC,inactive,
NC(=O)NO,inactive,
COc1ccc(/C=C/S(=O)(=O)NC(=O)c2ccc(C)cc2Cl)cc1,inactive,
Cc1ccc(C)c(O)c1,inactive,
O=C(CCCCCCCCc1cccnc1)N1CCC(C=C(c2ccccc2)c2ccccc2)CC1,,7.47 µM (active)
CCOc1cccc(-n2cc(C(=O)N3CCN(c4cc(C(=O)O)c5ccccc5c4)CC3)nc2-c2ccc(C)cc2)c1,,19.7 µM (active)
CCCCC(CC)COC(=O)CCCCCCCCC(=O)OCC(CC)CCCC (stereo not given),inactive,
C=CCCCCCCCCC(=O)O,inactive,
COC(=O)c1c(Cl)c(Cl)c(C(=O)OC)c(Cl)c1Cl,inactive,
CC(C)c1cccc(C(C)C)c1N1C(=O)c2ccc(O)cc2C1=O,,23.2 µM (active)
